Usually inhibition stands for the change of the read-out against control, counted positive when it falls.

Among the data in PubChem BioAssay AID559 (PCMD, 2006) are inhibition values, retold here.

Molecules are shown by their SMILES. In all, about 62,000 compounds went through this assay and about 100 (0.2%) were called active. The full list was thinned out, with actives kept by preference. Unmarked numbers belong to inactive results. Cut-off read from the data, not from the text of the source: active = inhibition above about 20%; inactive = the rest.

The target in this assay is DNA-directed RNA polymerase subunit beta (Escherichia coli (strain K12)) (UniProt P0A8V2). Description: E. coli RNAP inhibitors, biochemical (AID 559).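 Note: 0% = enzyme without compound and 100% = no enzyme blank.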 Conditions: fluorescence transcription assay, active compounds read high,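 tested at 10 µM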.
DNA-directed RNA polymerase subunit beta (Escherichia coli (strain K12)), sequence (P0A8V2 whole entry, looked up): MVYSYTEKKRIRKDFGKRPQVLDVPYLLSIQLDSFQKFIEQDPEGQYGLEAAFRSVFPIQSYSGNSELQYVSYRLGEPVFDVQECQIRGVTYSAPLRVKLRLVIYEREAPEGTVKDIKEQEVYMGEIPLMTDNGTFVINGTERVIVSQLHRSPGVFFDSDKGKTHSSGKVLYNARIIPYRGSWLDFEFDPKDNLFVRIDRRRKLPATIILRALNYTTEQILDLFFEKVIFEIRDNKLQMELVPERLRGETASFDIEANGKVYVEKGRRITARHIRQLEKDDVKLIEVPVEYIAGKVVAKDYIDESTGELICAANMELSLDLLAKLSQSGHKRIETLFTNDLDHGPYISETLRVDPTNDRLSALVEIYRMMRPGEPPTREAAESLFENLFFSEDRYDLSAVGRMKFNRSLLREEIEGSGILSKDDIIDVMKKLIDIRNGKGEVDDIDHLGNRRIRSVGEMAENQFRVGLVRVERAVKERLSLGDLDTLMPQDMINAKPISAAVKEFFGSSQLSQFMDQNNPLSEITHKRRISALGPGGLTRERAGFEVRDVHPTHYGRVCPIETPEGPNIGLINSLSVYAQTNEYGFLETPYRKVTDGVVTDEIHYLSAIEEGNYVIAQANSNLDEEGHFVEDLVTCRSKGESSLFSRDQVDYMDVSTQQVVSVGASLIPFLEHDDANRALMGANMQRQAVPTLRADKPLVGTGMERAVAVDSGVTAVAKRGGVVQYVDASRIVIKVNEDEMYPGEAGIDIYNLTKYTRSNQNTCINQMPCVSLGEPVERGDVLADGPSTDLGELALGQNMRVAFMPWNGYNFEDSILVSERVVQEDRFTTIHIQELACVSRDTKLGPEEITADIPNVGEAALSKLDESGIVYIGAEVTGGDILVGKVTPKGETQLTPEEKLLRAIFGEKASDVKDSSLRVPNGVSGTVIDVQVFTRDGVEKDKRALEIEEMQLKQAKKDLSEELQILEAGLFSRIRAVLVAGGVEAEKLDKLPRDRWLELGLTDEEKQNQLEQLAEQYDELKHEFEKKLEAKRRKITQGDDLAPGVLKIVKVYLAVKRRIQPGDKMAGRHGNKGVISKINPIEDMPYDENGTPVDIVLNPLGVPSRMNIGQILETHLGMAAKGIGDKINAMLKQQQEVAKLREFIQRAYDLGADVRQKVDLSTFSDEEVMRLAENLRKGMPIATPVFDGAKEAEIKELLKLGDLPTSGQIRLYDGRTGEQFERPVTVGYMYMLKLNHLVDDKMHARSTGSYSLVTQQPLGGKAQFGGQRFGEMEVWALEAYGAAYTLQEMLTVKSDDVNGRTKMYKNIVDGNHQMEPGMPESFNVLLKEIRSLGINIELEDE
With `O=C(CSc1ncccn1)NCCc1ccccc1`, the inhibition is 1.73%.

For the molecule `O=CN1CCN(C2CC(=O)N(c3ccc4c(c3)OCO4)C2=O)CC1` (configuration not stated), the inhibition is -2.9%.

Turning to `COc1ccc(OC)c(C2N(c3ccccn3)C(=O)C3CCCN32)c1` (configuration not stated), the inhibition is 5.57%.

`C=CCNC(=O)C1CC=CCC1C(=O)O` (configuration not stated): the inhibition was -0.09%.

`CC(C)OC(=O)CN1C(=O)c2ccccc2C1=O`: the inhibition was 8.17%.

As to `CCC(C)(C(=O)NC1CCCC1)N(C(=O)CNC(C)=O)c1ccc(C)cc1` (configuration not stated), the inhibition is 2.29%.

Regarding `COCc1cc(C)nc(SCC(=O)Nc2cccc(C)c2)c1C#N`, the inhibition is 10.2%.

For `CCCOc1ccccc1-c1nc(SCCC(=O)O)n[nH]1`, the inhibition was 4.03%.

With `Cn1c(=O)c2c(nc(N3CCCCCC3)n2CC(=O)c2ccc(Br)cc2)n(C)c1=O`, the inhibition is 6.56%.

Regarding `CC1CC(C)CN(CC(=O)Nc2ccc(S(N)(=O)=O)cc2)C1` (configuration not stated), the inhibition was 4.05%.

As for `CCOC(=O)CC1C(=O)NCCN1C(=O)COc1ccc(Br)cc1C` (configuration not stated), the inhibition was 4.26%.

Consider `CCOc1ccc(Cn2c(SCCCCC#N)nc3c2c(=O)n(C)c(=O)n3C)cc1OCC`, for which the inhibition is 1.66%.

Consider `CCCNS(=O)(=O)c1ccc2c(c1)CCCN2C(C)=O`, for which the inhibition is 5.31%.

With `COCCCN(C(=O)Cn1ncc2c(=O)oc3ccc(C)cc3c21)C(C)c1ccncc1` (configuration not stated), the inhibition is 5.04%.

Regarding `CN(C)/C=C1/C(=O)Nc2ccccc21`, the inhibition is 12.9%.

With `Cc1ccc(NC(=O)c2cc(-c3ccc(C)o3)nc3ccccc23)nc1`, the inhibition was 2.57%.

In the case of `O=C(NCC1CCCO1)C(C(=O)c1ccccc1)n1cc(Cl)ccc1=O` (configuration not stated), the inhibition was -2.02%.

For `Cn1cccc1C(=O)NC(=O)COC(=O)Cc1coc2ccc3ccccc3c12`, the inhibition is 4.62%.

Take `COc1ccc(OC)c(NC(=O)CC(Cc2ccccc2OC)C(=O)O)c1` (configuration not stated): the inhibition is 4.42%.

In the case of `COCCNC(=O)CN1C(=O)CSc2ncccc21`, the inhibition is 2.28%.

On to `c1ccc(-n2ncc3c(N4CCCC4)ncnc32)cc1`, for which the inhibition was 10.9%.

Take `O=C1CSC(=O)N1CCOCCN1C(=O)CSC1=O`: the inhibition is 8.19%.

`O=C(N1CCOCC1)N1CCOCC1`: the inhibition is 0.65%.

`CC(=O)Nc1cccc2c1[n+]([O-])c(C)c(C)[n+]2[O-]`: the inhibition is -3.37%.

On to `CC(C)(C)c1cc(CN2CCN(CCC#N)CC2)cc(C(C)(C)C)c1O`, for which the inhibition was 2.69%.

For `O=C(NCc1ccccc1)C1C(=O)N(Cc2ccccc2)C(=O)C1C1(O)CCCC1` (configuration not stated), the inhibition is -8.01%.

Take `CN1C(=O)c2ccc(NC(=O)c3c(F)c(F)c(F)c(F)c3F)cc2C1=O`: the inhibition was 11.6%.

Turning to `O=C(NC1CCCCC1)n1c(=O)oc2cc(S(=O)(=O)N3CCCCC3)ccc21`, the inhibition is 5.56%.

Consider `CC(=O)OCc1cc2cc(C)ccc2[nH]c1=O`, for which the inhibition is 8.56%.

Consider `COc1ccc(N2CCN(C(=O)CSc3ncnc4c3cnn4-c3ccc(OC)cc3)CC2)cc1`, for which the inhibition was 3.59%.

`CC1CCN(Cc2nc3c(c(=O)n(C)c(=O)n3C)n2Cc2cccc3ccccc23)CC1`: the inhibition was 11.8%.

As for `Cc1ccccc1CN1CCN(CC(=O)NCc2ccccn2)C1=O`, the inhibition is -3.92%.

`O=c1c2ccccc2oc2nc3n(c(=O)c12)CCCS3`: the inhibition is 4.21%.

For the molecule `COc1ccccc1C1/C(=C(/O)c2ccc(C)cc2)C(=O)C(=O)N1Cc1ccco1` (configuration not stated), the inhibition is 10.3%.

Take `C=CCn1c(COc2cccc3cccnc23)nnc1SCC(=O)OC`: the inhibition was 2.75%.

Turning to `O=C1c2oc3ccc(Br)cc3c(=O)c2C(c2cccc(F)c2)N1CCO` (configuration not stated), the inhibition was 2.5%.

Take `COCCN(C(=O)CCC(=O)Nc1ccccn1)C(C(=O)NCCC(C)C)c1ccc(OC)cc1` (configuration not stated): the inhibition is 9.79%.

As for `Cc1ccc(C)c(NS(=O)(=O)c2cc(Br)cnc2N)c1`, the inhibition was -0.25%.

Turning to `Clc1ccc(C2CC(c3cccs3)n3ncnc3N2)cc1Cl` (configuration not stated), the inhibition is 3.31%.

On to `NS(=O)(=O)c1cc2c(cc1Cl)NC(C(Cl)Cl)NS2(=O)=O` (configuration not stated), for which the inhibition was 8.21%.

With `Cc1c(NC(=O)Nc2ccccc2Cl)sc(=S)n1C`, the inhibition is 4.97%.

`NC(=O)C1CCN(C(=O)c2ccc(C(F)(F)F)cc2)CC1`: the inhibition was 2.29%.

On to `Cc1oc(-c2ccccc2F)nc1CS(=O)(=O)CC(=O)NCCCN(C)C1CCCCC1`, for which the inhibition was 4.54%.

For the molecule `O=C(O)C1CC=CCC1C(=O)NCCc1ccccc1` (configuration not stated), the inhibition is -1.18%.

Take `COc1ccc(Br)cc1/C=N/n1c(C)nnc1C`: the inhibition is 11.2%.

Turning to `CCC1CCCCN1CCNC(=O)c1[nH]c(C)c(C(C)=O)c1C` (configuration not stated), the inhibition is 3.39%.

In the case of `CC(C)(C)NC(=O)NC(=O)COC(=O)Cn1c(C(F)(F)F)nc2ccccc21`, the inhibition was -0.99%.

In the case of `O=S(=O)(O)c1nc2ccccc2n1Cc1ccc(Cl)cc1Cl`, the inhibition is 4.09%.

As to `CC(C(=O)N1CCOCC1)N1c2cccc3cccc(c23)S1(=O)=O` (configuration not stated), the inhibition is 8.72%.

With `CC(=O)OCc1cc(=O)n(C)c(=O)n1C`, the inhibition is -0.42%.

Consider `CCCS(=O)(=O)Nc1c(C(=O)O)[nH]c2ccccc12`, for which the inhibition was 8.57%.

As for `CCNC(=O)N1CCNC(=O)C1CC(=O)Nc1ccc(C(=O)OCC)cc1` (configuration not stated), the inhibition was 24.6% (active).

In the case of `CCOc1ccccc1Nc1nnc(SCc2ccc(C(=O)OC)o2)s1`, the inhibition is 3.87%.

As for `CCC(=O)Nc1cccc(NC(=O)CSc2nnnn2C2CCCC2)c1`, the inhibition was 9.82%.

In the case of `CNC(=O)C1CC(=O)N(Cc2ccc3c(c2)OCO3)C(=Nc2ccc(F)cc2)S1` (configuration not stated), the inhibition is -0.38%.

With `COc1ccc(CC(=O)c2ccc(O)cc2O)cc1OC`, the inhibition was -2.96%.

For `Cc1noc(NS(=O)(=O)c2ccc(NC(=O)C34CCC(CC3)C4)cc2)c1C`, the inhibition is 3.43%.
